# Reference: PubChem BioAssay AID602332 (National Center for Advancing Translational Sciences (NCATS), 2012)
# Where “and” joins values, the source holds several entries; their conditions need not be identical. Equal entries are not always repeated. The campaign covered roughly 420,000 compounds. About 75 (0.02%) were called active. Only a selection was taken, and actives are over-represented in it overall. Some structures have more than one record in an assay (separate samples or runs), and their calls can disagree. Unmarked numbers belong to inactive results. The call rests on the fitted dose curve; in most records, active means well fitted activation curve with a large enough effect; inconclusive means small, poorly fitted or top-dose-only effect; inactive means no such curve, though single readings can be large or run the other way.
# Assay: qHTS for Inducers of the Endoplasmic Reticulum Stress Response (ERSR) in Human Glioma: qHTS; further: nearly all actives have a fitted effect of over 35% in size; on activation: % of control where 0% means no effect
# Settings: U87-MG GRP78 promoter luciferase reporter, 16 h; activation: hits give high values
# Description: Primary protein unfolding takes place for many diseases, including diabetes and hypoxia, , and triggers a reaction in the cells called ER stress response (ERSR). ). ERSR is designed as a repair mechanism, but ultimately leads to cell death via apoptosis if conditions triggering protein unfolding persist (1). The molecular clue to ERSR activation is the enhancement of the expression of key molecular chaperones, including the glucose regulated protein (GRP) 78. GRP78 is the main sensor for protein folding and the main actuator of the ERSR.
# In a collaboration between the Southern Research Institute and the NIH Chemical Genomics Center, a cell based screen was developed that reliably uses GRP78 as a sensor to identify small molecules as inducers of ERSR. In resting conditions, GRP78 binds proteins and acts as a natural repressor. Once unfolded proteins are present in the ER, GRP78 releases some of the repressors and binds to the unfolded proteins. The release of the repressors executes the ERSR program. Using a human glioma cell line in a miniaturized, luminescent format, a high-throughput screen was developed to identify actuators of the ERSR.
# (1) Soboloff, J. and S. A. Berger (2002). "Sustained ER Ca2+ depletion suppresses protein synthesis and induces activation-enhanced cell death in mast cells." J Biol Chem 277(16): 13812-20.
# NIH Chemical Genomics Center [NCGC]
# NIH Molecular Libraries Probe Centers Network [MLPCN]
# Assay Submitter (PI): Maurizio Grimaldi, Southern Research Institute
# Stable transfected human glioma cell line, U87-MG, are dispensed at density 1000 cells/well into Greiner white solid bottom 1536-well assay plates. Compounds are transferred via Kalypsys pin tool equipped with 1536-pin array (10nl slotted pins, V&P Scientific, San Diego, CA). The assay plates will be incubated for 16 hours and developed by adding appropriate quantities of the Promega Bright Glo reagent. The plates will be incubated at room temperature for 10 minutes prior to being transferred into a ViewLux high-throughput CCD imager (PerkinElmer), wherein end-point measurements of luminescence are acquired.
# Potency means the concentration at half of the fitted maximal effect.
SMILES,activation,Potency
COc1ccc(F)c(CN2CCC3(CCC(CNC(=O)c4ccn(C)n4)O3)CC2)c1 (stereo not given),-4.54%,
COc1cc(=O)n2c(c1C(=O)NCc1ccco1)CCN(Cc1ccccc1)CC2,-4.45%,
COc1ccccc1-c1nc(NCc2cccs2)c2ccccc2n1,-5.15%,
NNc1nnc(Cc2ccncc2)c2ccccc12,-5.05%,
CC[C@H](C)[C@H](NC(=O)[C@H](Cc1cnc[nH]1)NC(=O)[C@@H](N)CCC(=O)O)C(=O)N1CCC[C@H]1C(=O)N[C@@H](C)C(=O)O,-2.54%,
CO[C@H]1COC(=O)[C@H](Cc2ccccc2)NC(=O)C/C=C\[C@@H](C)[C@H](OC)COC(=O)C/C=C\[C@@H]1C,-4.82%,
COc1ccccc1C1CN(CCNC(=O)C2=CCCC2)Cc2ccccc2O1 (stereo not given),-2%,
FC(F)(F)c1cccc(-c2cn[nH]c2C2CCCN(Cc3cccn3-c3ccccn3)C2)c1 (stereo not given),-5.05%,
CO/N=C(\C(=O)N[C@@H]1C(=O)N2C(C(=O)O)=C(Cn3nnc(C)n3)CS[C@H]12)c1csc(N)n1,-1.86%,
CC(=O)Oc1c2c(c3c(c1CC=C(C)C)O[C@@]14C(=CC5CC1C(C)(C)OC4(C/C=C(\C)C(=O)O)C5=O)C3=O)OC(C)(CCC=C(C)C)C=C2 (stereo not given in full),-12.4%,
CC(C)[C@@H](OCc1ccccc1)[C@H](C)/C=N\OC[C@@H](C)[C@H](OCc1ccccc1)C(C)C,-2.4%,
CCC1CN(CCNC(=O)c2cccnc2C)Cc2cc(OC)ccc2O1 (stereo not given),-0.134%,
CN1CCN(/[N+]([O-])=N/Oc2ccc([N+](=O)[O-])cc2[N+](=O)[O-])CC1,20.9%,
Cc1nc2cc(NC(=O)[C@@H]3C[C@@H](Sc4ccccn4)CN3Cc3ccccc3C)ccc2s1,-3.4%,
COc1ccc(/C=C/NC(=O)Cc2ccc(OC)c(OC)c2)cc1,0.885% and -3.87%,
CC[C@H](C)[C@H](NC(=O)[C@H](Cc1ccc(O)cc1)NC(=O)[C@@H](NC(=O)[C@H](CCCN=C(N)N)NC(=O)[C@@H](N)CC(=O)O)C(C)C)C(=O)N[C@@H](Cc1cnc[nH]1)C(=O)N1CCC[C@H]1C(=O)N[C@@H](Cc1ccccc1)C(=O)O,-0.592%,
Cc1oc(-c2cccc(NC(=O)c3ccccc3)c2)nc1CNC(=O)c1cnc2ccccn2c1=O,-3.8%,
COc1cccc([C@H]2Oc3ccc(OC)cc3/C(=N\OCC[C@@H]3C=C[C@H](OC(C)=O)[C@H](COC(C)=O)O3)[C@@H]2O)c1,-2.8%,
O=c1cc(-c2ccc(O)c(O)c2)oc2cccc(O)c12,-2.34%,
O=C(C(=O)N1CCOc2ccc(CN3CCN(Cc4ccccn4)CC3)cc2C1)c1ccccc1,-4.17%,
Cc1cc(C)cc(C#CC2C=CC(Oc3ccc(C4CCCC4)cc3)C(CO)O2)c1 (stereo not given),-1.34%,
CCC1CN(CCNC(=O)c2cccc(C)n2)Cc2cc(OC)ccc2O1 (stereo not given),-0.701%,
C#CCC(C(=O)OC)(C(=O)OC)C(C[N+](=O)[O-])c1ccccc1 (stereo not given),-5.05%,

SMILES,activation,Potency
CC(C)(C)c1ccc(OC2C=CC(C#Cc3ccccc3)OC2CO)cc1 (stereo not given),-2.6%,
CCOC(=O)N1CCN(Cc2ccc3c(c2)CN(C(=O)c2cccc(-n4cccn4)c2)CCO3)CC1,-2.17%,
COc1c(O)c2c(=O)cc(OC)c3c4c(OC)cc(=O)c5c(O)c(OC)c6c(c(c1C[C@@](C)(O)[C@H]6C(C)=O)c23)c54,-6.89%,
CC(=O)Nc1ccccc1-c1nc(CNC(=O)c2ccc(Cl)cc2)c(C)o1,-2.78%,
CCOC(=O)[C@]1(C(/C=C/c2ccco2)NC(=O)OC)CCCC1=O (stereo not given in full),-4.35%,
O=c1cc(-c2ccc(O)cc2)oc2c(-c3cc(-c4cc(=O)c5c(O)cc(O)cc5o4)ccc3O)c(O)ccc12,-1.39%,
O=C(NCC1Cc2cc(F)cc(-c3cnccn3)c2O1)C1COc2ccccc2O1 (stereo not given),-2.7%,
CCOc1ccc(S(=O)(=O)Nc2cccc(C(=O)NCC3(N4CCCCC4)CCCCC3)c2)cc1,,15.8 µM (active)
COC(=O)c1ccccc1C(=O)NCc1nc(N2CCCC2)c2cccc(C)c2n1,-2.48%,
O=C(c1cn(CC2CCCN(Cc3cc4ccccc4s3)C2)nn1)N1CCCC1 (stereo not given),-4.62%,
COc1ccc(C)cc1N1C(=O)[C@@H]2C[C@H]1CN2Cc1cccc(OC)c1O,-3.49%,
CCC1CN(CCNC(=O)c2ccsc2)Cc2cc(OC)ccc2O1 (stereo not given),-2.11%,
COc1ccc(CN(C)CCn2cc(C(=O)N3CCSCC3)nn2)cc1C,-2.77%,
CCc1noc(C)c1C(=O)NCCN1Cc2cc(OC)ccc2OC(CC)C1 (stereo not given),-4.48%,
CO[C@H]1COC(=O)[C@@H](C)NC(=O)C/C=C\[C@@H](C)[C@H](OC)COC(=O)C/C=C\[C@@H]1C,-4.07%,
COc1ccc2c(c1)CCc1cnc(-n3ncc(C(=O)NCCN4CCOCC4)c3C)nc1-2,5.73%,
COc1ccc(C2CC(=O)c3c(O)cc(OC4OC(COC5OC(C)C(O)C(O)C5O)C(O)C(O)C4O)cc3O2)cc1O (stereo not given),-4.13%,
CO[C@@H]1COC(=O)C/C=C\[C@H](C)[C@@H](NS(=O)(=O)c2ccc(C)cc2)COC(=O)C/C=C\[C@@H]1C,-3.94% and -2.29%,
Cc1cnc(C(=O)N2CCOc3ccc(CN4CCCC(C(=O)c5cccnc5)C4)cc3C2)[nH]1 (stereo not given),-3.36%,
CN(C)c1ccc(CN2CCOc3ccc(CN4CCC(O)(c5cccnc5)CC4)cc3C2)cc1,-1.82%,
O=c1cc(-c2ccc(O)cc2)oc2c([C@@H]3O[C@H](CO)[C@@H](O)[C@H](O)[C@H]3O)c(O)cc(O)c12,-0.663%,
C=C1C(=CC=C2CCC[C@]3(C)[C@@H]([C@H](C)C=C[C@H](C)C(C)C)CC[C@@H]23)C[C@@H](O)C[C@@H]1O,-0.319%,
CC(C)C(=O)NC(C)c1nnc2n1CCN(Cc1cccc3ncccc13)CC2 (stereo not given),-2.92%,

SMILES,activation,Potency
CO[C@H]1COC(=O)[C@@H](OCc2ccccc2)/C=C\[C@H](C)[C@@H](OC)COC(=O)[C@H](OCc2ccccc2)/C=C\[C@@H]1C,-0.0422%,
O=C(CN1Cc2ccccc2OC(c2ccccc2)C1)N1CCCCC1c1cccnc1 (stereo not given),0.385%,
CN1CCCCCC1C(=O)NCCN1Cc2ccccc2OC(c2ccsc2)C1 (stereo not given),-4.87%,
Cc1[nH]c2c(C(=O)NCC3Cc4cccc(-c5cccnc5)c4O3)cccc2c1C (stereo not given),-3.83%,
C=CCOC(=O)C(C(C)=O)C(NC(=O)OC)c1ccccc1 (stereo not given),-3.7%,
COc1cc(-c2cccnc2)cc2c1OCCN(C(=O)Cc1csc(C)n1)C2,-6.23%,
O=C(C[n+]1ccncc1)c1ccc2c(c1)CCCC2,-0.663%,
O=C(O)c1ccc(/C=C2/SC(=S)N(c3cccc(C(F)(F)F)c3)C2=O)cc1,2.71%,
O=C1OCCC=C1[C@@H](O)CCc1ccccc1,3.05%,
O=C(CCN1Cc2ccccc2OC(c2ccccc2)C1)N[C@@H]1CS(=O)(=O)C[C@H]1O (stereo not given in full),-4.81%,
C[C@@H]1O[C@@H](OC[C@H]2O[C@@H](Oc3c(-c4cccc(O)c4O)oc4cc(O)cc(O)c4c3=O)[C@H](O)[C@@H](O)[C@@H]2O)[C@H](O)[C@H](O)[C@H]1O,-4.32%,
COc1ccccc1-c1ccnc(-n2ncc(C(=O)NCCc3ccncc3)c2C)n1,-0.593%,
CC(C)(C)c1ccc(C(=O)C[N+]2(C)CCCc3ccccc32)cc1 (stereo not given),-4.17%,
COc1ccc2c(c1)CCc1cnc(-n3ncc(C(=O)NCc4cccnc4)c3C3CC3)nc1-2,-2.79%,
C[C@H]1CC[C@H](C(=O)O)N[C@@H]1c1ccc(C#Cc2ccccc2)cc1,-4.8%,
O=C1OC(C(O)CO)C(O)=C1O (stereo not given),-2.25%,
Cc1cnc(C)c(-c2cc(F)c3c(c2)CC(CNC(=O)c2cccc(Cn4cccn4)c2)O3)n1 (stereo not given),-2.2%,
COC(=O)C1=C(C)N(Cc2ccccc2)C2=C3C(=O)N(c4ccccc4)C(=O)C3[C@@](O)(C(=O)OC)C(=O)N2C1c1ccccc1 (stereo not given in full),-1.87% and -3.39%,
N#C/C(=C\c1ccc(O)c(O)c1)C(N)=O,-0.645% and -1.72%,
C/C(CCN1CCCCc2nc(C)c(C)cc21)=N\O[C@@H](C)c1cn([C@@H]2COC[C@@H]2O)nn1,-4.19%,
C[C@H]1C[C@H]2[C@@H]3CCC4=CC(=O)C=C[C@]4(C)[C@@H]3C(=O)C[C@]2(C)[C@@]1(O)C(=O)CO,-3.39%,
CC(=O)OC[C@H]1O[C@@H](O[C@H]2[C@H](O)[C@@H](OC(=O)c3ccccc3C(=O)O)[C@H](O)O[C@@H]2COC(C)=O)[C@H](O)[C@@H](OC(=O)c2ccccc2C(=O)O)[C@@H]1O,-0.805%,
CCc1nc2cc(C(=O)NCC3CCS(=O)(=O)C3)cc(NC(=O)c3ccccc3OC)c2n1C (stereo not given),-5.29%,

SMILES,activation,Potency
CCCN(CC)[C@@H](CC)C(=O)Nc1c(C)cccc1C,-4.31%,
Cc1cc(-c2ccnc(-n3ncc(C(=O)NC(C)(C)CO)c3C3CC3)n2)c(C)s1,-3.21%,
CC(C)c1cc(C(=O)N2CCOc3ccc(CN4CCC(Oc5cccnc5)CC4)cc3C2)n[nH]1,-4.01%,
CCC1(C2CCN(C(=O)c3cccc(F)c3F)CC2)NC(=O)N(CCc2scnc2C)C1=O (stereo not given),-1.9%,
COc1cccc(CN2CCC3(CC2)c2ccccc2[C@@H](NC(=O)c2ccccc2OC)[C@@H]3O)c1,-2.93%,
Cc1cnc(-n2ncc(C(=O)N3CCN(C(C)C)CC3)c2-c2ccco2)nc1-c1ccc(F)cc1,-4.71%,
CCCCC(=O)OCC(=O)[C@H]1[C@H](C)C[C@@H]2[C@@H]3C[C@@H](F)C4=CC(=O)C=C[C@]4(C)[C@@]3(F)[C@@H](O)C[C@@]21C,-0.711%,
CN(C)c1ccc(/C=C/C=C/c2ccnc3ccccc23)cc1,-3.58%,
C[C@@H](c1ccccc1)N1C(=O)[C@H]2[C@H]3[C@H](O)[C@H](O)C/C(=N/OC[C@@H](O)COCc4ccco4)[C@@H]3CC[C@@H]2C1=O,-4.31%,
COc1cccc(-c2cc(=O)c3cc(NC(=O)c4ccc(C)cc4)ccc3[nH]2)c1,-1.6%,
COC(=O)c1c(OCc2ccc(F)cc2)cc(=O)n2c1CCN(Cc1ccc3cccnc3c1)CC2,-4.1%,
CCCS(=O)(=O)NCc1c(C)ncc2c1CCN(C(=O)c1ccc(F)c(F)c1)C2,-4.76%,
CC(=O)Nc1cc(C(=O)N2CCc3c(Cl)cccc3C2)cc2ncn(CCc3ccccn3)c12,-1.89%,
CCC(C)C1OC2(C=CC1C)CC1CC(C/C=C(/C)C(OC3CC(OC)C(OC4CC(OC)C(NC(C)=O)C(C)O4)C(C)O3)C(C)/C=C\C=C3\COC4C(O)C(C)=CC(C(=O)O1)C34O)O2 (stereo not given),-10.3%,
O=C1c2c(O)cccc2[C@@H]([C@@H]2O[C@H](CO)[C@@H](O)[C@H](O)[C@H]2O)c2cc(CO)cc(O)c21,-3.93%,
COc1ccccc1-c1ccc(C(=O)N(C)C(C)c2ccon2)c(N2CCN(c3ccccc3F)CC2)n1 (stereo not given),-4.71%,
COC(=O)[C@@H]1CC[C@H](C)[C@@H](c2ccc(C)cc2)N1C(=O)c1ccc(/C=N\O[C@@H](C)c2cn([C@H](CO)Cc3ccccc3)nn2)cc1,-4.74% and -2.82%,
N#C/C(=C\c1ccc(O)c(O)c1)C(=O)NCc1ccccc1,7.31% and 13.4% and 3.72%,25.1 µM (active)
c1ccc2c(Nc3ccncc3)nc(-c3ccc4c(c3)OCO4)nc2c1,-6.62%,
O=c1c(CN2CCOc3ccc(CN4CCC(Oc5cccnc5)CC4)cc3C2)coc2ccccc12,-1.61%,
